PP5 inh – blocks human protein phosphatase 5 activity | P53041 | purified PP5c, OMFP substrate fluorescence | AID 1987 | 320,000 tested, 0.18% active | inhibition, % at 6.7 µM;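 active = inhibition above the campaign's mean inhibition across all tested compounds plus 3 SD, cut at about 9.5% in these data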
EBNA-1 inh – blocks EBNA-1 binding to DNA; inhibition, % at 14.8 µM; 300,000 tested, 0.34% active; EBNA-1 DNA binding, fluorescence polarization; in the data active = inhibition above about 28%
MsrA act – bovine methionine sulfoxide reductase A activation; purified bovine MsrA, absorbance read-out; activation, % at 10.6 µM; 360,000 tested, 0.3% active; in the data active = activation above about 7.5%
ZTA DNA inh – blocks Epstein-Barr virus ZTA, an EBNA-1 counter-screen | 320,000 tested, 0.15% active | inhibition, % at 11 µM | ZTA-DNA binding, fluorescence polarization | P03206; in the data active = inhibition above about 33%
Target sequence (P03206 whole entry, looked up): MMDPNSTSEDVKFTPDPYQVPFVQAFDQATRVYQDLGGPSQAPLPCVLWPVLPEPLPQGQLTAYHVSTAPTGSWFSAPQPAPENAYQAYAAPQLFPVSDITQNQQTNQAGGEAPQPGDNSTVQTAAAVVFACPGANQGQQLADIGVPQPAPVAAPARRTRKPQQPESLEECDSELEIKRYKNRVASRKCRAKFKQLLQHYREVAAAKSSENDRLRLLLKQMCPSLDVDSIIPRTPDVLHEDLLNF
MsrA inh – inhibits bovine methionine sulfoxide reductase A | inhibition, % at 15.5 µM | purified bovine MsrA, absorbance read-out | AID 651718 | 360,000 tested, 0.75% active; in the data active = inhibition above about 4.5%
PP1 counter – counter-screen for PP5 inhibitors: inhibitors of human PP1-alpha; P62136; purified PP1alpha, OMFP fluorescence; inhibition, % at 6.7 µM; 320,000 tested, 0.9% active;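 active = inhibition above the mean inhibition of all tested compounds plus 3 SD, computed separately for each screening campaign, cut at about 15% in these data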
Target sequence (P62136 whole entry, looked up): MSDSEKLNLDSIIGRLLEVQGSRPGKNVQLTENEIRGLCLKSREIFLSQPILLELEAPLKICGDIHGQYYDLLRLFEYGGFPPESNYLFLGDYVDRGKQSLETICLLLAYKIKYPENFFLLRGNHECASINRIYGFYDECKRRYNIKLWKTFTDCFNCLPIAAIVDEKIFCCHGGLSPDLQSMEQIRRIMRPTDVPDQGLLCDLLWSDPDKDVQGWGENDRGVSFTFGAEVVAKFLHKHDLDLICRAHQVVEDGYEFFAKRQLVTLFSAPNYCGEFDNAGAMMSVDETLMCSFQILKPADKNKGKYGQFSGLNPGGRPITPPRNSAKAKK
Hits are given with their value; i = inactive; nt = not tested or not shown. Compounds with a hit are over-represented: about 2.3% of the library has one in this group of screens.

SMILES	PP5 inh	EBNA-1 inh	MsrA act	ZTA DNA inh	MsrA inh	PP1 counter
O=C(Nc1cccc(O)c1)c1cc(S(=O)(=O)N2CCCC2)ccc1Cl	i	i	i	i	i	i
COc1cc(/C=C/c2ccc3cccc(O)c3n2)c(Br)cc1O	i	i	i	i	i	i
Nc1[nH]n2c(=O)cc(-c3ccccc3)nc2c1N=Nc1ccc(S(N)(=O)=O)cc1	i	i	i	i	i	16
COc1ccccc1/C=N/NC(=O)C(=O)Nc1ccccc1OC(F)(F)C(F)F	i	i	i	i	i	i
COc1cccc(C(=O)Nc2ccc3c(c2)C(=O)c2ccccc2C3=O)c1	i	i	i	i	i	33
CC(/C=C1\SC(=S)N(NS(=O)(=O)c2ccc(C)cc2)C1=O)=C\c1ccccc1	i	i	i	i	i	16
C[C@H]1CN([C@@H](C)CO)C(=O)CCCn2cc(nn2)CO[C@@H]1CN(C)S(=O)(=O)c1cn(C)cn1	nt	nt	nt	nt	i	nt
Nc1c(C(=O)c2ccccc2O)cnn1-c1ccc(S(=O)(=O)N2CCOCC2)cc1[N+](=O)[O-]	i	i	nt	i	i	i
CC(=O)Oc1ccc(N(c2ccccc2)S(=O)(=O)c2ccc(C)cc2)cc1	i	i	i	i	i	i
Cc1nn(C)c(C)c1/C=C/C(=O)O	i	i	i	i	i	i
Cc1cccc2c(N=NC(=O)c3ccc(NS(=O)(=O)c4cccs4)cc3)c(O)[nH]c12	i	nt	i	i	i	16
CCOC(=O)c1c(NC(=O)Cn2cnc3scc(-c4ccc(C)cc4)c3c2=O)sc(C)c1C	i	i	i	i	i	16
O=C(c1ccc(-c2nc3ccccc3s2)o1)N1CCN(c2ccccc2O)CC1	i	i	i	i	i	i
CSc1nc2[nH]c3c(c2c2nncn12)CC(C)(C)OC3	i	i	i	i	i	i
CCSc1n[nH]c(=S)s1	i	i	8.5	i	i	i
Cc1ccc(C(=O)Nc2scc(-c3ccccc3)c2C(=O)O)o1	i	i	i	i	4.6	i
CCOC(=O)C1CCN(S(=O)(=O)c2cc(Br)cc3c2N(C(C)=O)C(C)C3)CC1 (stereo unspecified)	i	i	i	i	i	i
COC(=O)c1cc(CC(=O)c2ccc(O)cc2O)c(C)o1	i	i	i	i	7.2	i
Cc1cccc(Cn2cc(/C=C/[N+](=O)[O-])c3ccccc32)c1	i	i	i	i	i	17
COc1ccc(C(CNC(=O)c2cccc(S(=O)(=O)N3CCc4ccccc43)c2)N(C)C)cc1 (stereo unspecified)	nt	nt	i	nt	i	nt
CCc1ccc(-c2cc(C)no2)cc1S(=O)(=O)N1CCN(c2ccc(C(C)=O)cc2)CC1	i	i	i	i	i	15
NC(=O)c1nn2c(C(F)(F)F)cc(-c3ccccc3)nc2c1Br	i	i	i	i	4.6	i
CCOc1ccc(NC(=O)C2CCN(C(=O)C3CC(=O)N(c4ccc(C)cc4)C3)CC2)cc1 (stereo unspecified)	i	i	i	i	i	i
O=C(Nc1ccc(Cl)cc1)Nc1ccc(N2CCCC2)c(S(=O)(=O)Nc2ccccc2Cl)c1	i	i	i	i	i	17
COC(=O)c1ccc(=O)c2nc3/c(=C/O)c(O)cc(=O)c3[nH]c12	i	103	i	i	i	49
SMILES	PP5 inh	EBNA-1 inh	MsrA act	ZTA DNA inh	MsrA inh	PP1 counter
Cc1cc(C)c(C#N)c(Oc2ccccc2Br)n1	i	i	i	i	i	i
O=C(CCCN=C1NS(=O)(=O)c2ccccc21)OCc1ccc(F)cc1	i	i	i	i	i	i
Cc1ccccc1C(=O)N[C@H](C(=O)N1CCC[C@H]1C(=O)NC1CCCC1)c1ccccc1	nt	nt	nt	nt	i	nt
COC(=O)/C(=C\c1c[nH]c2ccccc12)NC(C)=O	i	i	i	i	i	16
CN1C(=O)C2(c3ccccc31)c1c(oc3ccccc3c1=O)C(=O)N2CCCO (stereo unspecified)	i	i	i	i	i	i
O=C(/C=C\N1CCOCC1)c1ccc(Br)cc1	i	i	i	i	i	i
N#CC(C#N)=c1ccc2c(c1)NC1(CCCCC1)N=2	i	38	i	40	i	i
Cc1c2cc(O)c(=O)cc-2oc2cc(O)c(O)cc12	i	i	i	i	i	33
CCOC(=O)N=Nc1c(O)n(CC(=O)OC)c2ccccc12	i	i	i	i	i	i
CCN(CC)C(=O)CSc1nc(-c2cccs2)cc(-c2cccs2)c1C#N	i	i	i	i	i	16
COc1ccc(/C=N/Nc2ncnc(Cl)c2N)cc1OC	i	i	i	i	i	i
Cc1ccc(/C=C/C2=Cc3c(sc(NC(=O)CSc4n[nH]c(N)n4)c3C#N)C(C)(C)C2)o1	i	49	nt	i	nt	57
COC(=O)c1ccc(S(=O)(=O)N2Cc3ccccc3C2)cc1	i	i	i	i	i	i
COc1ccc(-c2ccc(/C=C(\NC(=O)c3ccccc3)C(=O)N3CCOCC3)o2)cc1	i	i	i	i	4.6	i
Cc1ccc(NS(=O)(=O)c2ccc(C)c(NC(=S)NCCN3CCOCC3)c2)c(C)c1	nt	nt	i	nt	i	nt
C[C@@H]1ON(C)[C@H]2C[C@H]3c4cc(-c5ccc(F)cc5)ccc4CCN3C[C@@H]12	nt	nt	nt	nt	i	nt
CC(Nc1cc(N2CCN(C(=O)C(C)(C)C)CC2)ccc1[N+](=O)[O-])c1ccccc1 (stereo unspecified)	i	i	i	i	11	i
COC(=O)CCCC1=CC2=CC(=O)C(C)(OC(=O)c3cccs3)C(=O)C2=CN1Cc1ccc2c(c1)OCO2 (stereo unspecified)	i	i	i	i	i	18
Cc1cccc(/C=C/C(=O)c2cc(Br)ccc(=O)c2O)c1	i	i	i	i	i	18
COc1cc(C(=O)NS(=O)(=O)c2ccccc2C)ccc1Cc1cn(C)c2ccc(NC(=O)OC3CCCC3)cc12	i	i	nt	i	nt	24
O=C(Nc1cccnc1)c1sc(Nc2ccccc2)nc1-c1ccccc1	i	88.7	i	i	i	i
COc1ccc(S(=O)(=O)Nc2cc(C)on2)cc1	i	i	i	i	i	i
O=C(Nc1cccnc1)c1ccc([N+](=O)[O-])s1	i	nt	13	i	i	i
N/C(=N\N=C/c1ccc(F)cc1)N/N=C\c1ccc(F)cc1	i	i	i	i	i	16
O=C(Nc1ccc(N2CCCC2)c(Cl)c1)c1cccc(-c2cc3ccccc3oc2=O)c1	i	i	i	i	i	16
COc1cccc2c1[C@@H]1CN(CCCCn3c(=O)[nH]c4c(sc5ncc(-c6ccccc6)nc54)c3=O)C[C@@H]1CO2	i	i	i	i	i	17
